Among the data in ChEMBL document CHEMBL1157539, “Thousands of chemical starting points for antimalarial lead identification” (Nature, 2010) are Inhibition values, retold here.

The subject of the first test is Plasmodium falciparum. As to the kind of experiment: GSK_TCMDC: Inhibition of Plasmodium falciparum 3D7 in whole red blood cells, using parasite LDH activity as an index of growth. Test compounds present at 2uM. The test is classed as functional.
As for `Brc1ccc(Nc2nc3ccccc3nc2Nc2ccc(Br)cc2)cc1`, the Inhibition – broadly, the relative decrease from the control value, in per cent – was determined as 100%.
The same measure, in the same setting: to `O=C(NCCN1CCCCC1)c1ccc(Nc2nccc(Nc3ccc(Oc4ccccc4)cc3)n2)cc1` belongs 100%; to `COc1cccc(-c2cc(C(=O)NC3CCC(N4CCC(c5ccccc5C)CC4)CC3)[nH]n2)c1` (stereo not drawn), 99%; to `COc1cc(CCOc2c(C)nc(N)nc2N)cc(OC)c1OC.Cl`, 93%.
Still for that read-out and setting: to `CN1CCN(Cc2cccc(Nc3nccc(Nc4ccc(Oc5ccccc5)cc4)n3)c2)CC1` belongs 97%; to `O=C(/C=C/c1ccc(Cl)c(Cl)c1)NC1CCC(CN2CCC(c3nc4ccccc4s3)CC2)CC1` (stereo not drawn), 87%.
The same measure, in the same setting: for `Cc1cccc2nc(-c3ccc(-c4ccc(NC(=O)Nc5ccc(Cl)c(Cl)c5)cc4)cc3)[nH]c12` the value was 100%.
Compound `CCCCN1C(=N)NC(c2ccccc2)(c2ccccc2)C1=O` showed an Inhibition of 87%.
Still for that read-out and setting: for `Cc1cc(N[C@@H](Cc2ccccc2)C(=O)NCCOc2ccccc2)nc(NCCc2ccccc2)n1.O=C(O)C(F)(F)F` the value was 100%; for `O=C(Cn1c(CCc2cccc(F)c2F)cc(=O)c2cccnc21)N(CCCn1ccnc1)Cc1ccc(-c2ccc(C(F)(F)F)cc2)cc1`, 96%; for `COc1cc2ncnc(Nc3ccc(OCc4ccccc4)c(OCc4ccccc4)c3)c2cc1OC.Cl`, 100%.
The same measure, in the same setting: for `Oc1cccc2ccc(Nc3ccccn3)nc12` the value was 99%.
`Cc1ccc(C)c(Cn2ccc3nc(N)nc(N)c32)c1` showed an Inhibition of 97%.
The same measure, in the same setting: to `COC(=O)c1cc(OC2CCOC2=O)cc2c1OC(C)(C)O2` (stereo not drawn) belongs 97%; to `CNC(=O)Cc1ccc(C(=O)Nc2cccc(-c3ccc(-c4nc5cccc(C)c5[nH]4)s3)c2)cc1`, 91%; to `CC(C)CC(=O)N1CCNC[C@@H]1C(=O)NCCSCc1c(F)cccc1Cl.O=C(O)C(F)(F)F`, 86%.
Still for that read-out and setting: for `CN(C)CCOc1cc(NC(=O)Nc2ccc(-c3ccccc3)cc2)ccc1I` the value was 100%; for `CCC(O)(C#Cc1c(C)nc(N)nc1N)CC`, 97%; for `COc1cccc(Nc2nc(N)c3ccccc3n2)c1.Cl`, 88%.
The same measure, in the same setting: for `CC(C)[C@H](NC(=O)c1ccc(O)c(-c2ccc(Cl)c(Cl)c2)c1)C(=O)NCCN1CCOCC1` the value was 95%; for `CC(C)C1=C[C@H]2C[C@]3(C4OCCO4)[C@@H]4CC[C@@H](C)[C@H]4C[C@@]2(COCc2cccc(C#N)c2)[C@]13C(=O)OC(c1ccccc1)c1ccccc1`, 88%.
In turn, `CCOc1ccc(-c2nc(NC(=O)Cc3cccc(OC)c3)sc2C)cc1` yielded an Inhibition of 97%.
On the same count and under the same terms, to `COc1ccc2nccc(N3CCCN(CCNCc4ccc5c(n4)NC(=O)CS5)CC3)c2n1.Cl` belongs 100%; to `CN1CCCN(c2ccnc3cc4c(cc23)N(C(=O)c2ccc(Cl)cc2)CC4)CC1.Cl`, 100%; to `COc1cc(Nc2nccc(Nc3ccc4c(C)n[nH]c4c3)n2)cc2ccccc12.Cl`, 100%.
On the same count and under the same terms, for `CS(=O)(=O)n1c(CN2CCN(c3ncc(C(F)(F)F)cc3Cl)CC2)nc2ccccc21` the value was 83%.
The compound `COc1ccc2nccc(N3CCC(CCNCc4cc5c(cn4)OCCO5)CC3)c2n1.Cl` had an Inhibition of 100%.
Still for that read-out and setting: for `c1ccc(Oc2ccc(Nc3nc(NCCc4c[nH]cn4)nc(NC4CCCC4)n3)cc2)cc1` the value was 97%.
The same measure, in the same setting: for `Cc1cc(N(CCO)CCCN2CCCCC2)nc(Nc2ccc(Cl)cc2)n1.Cl` the value was 100%; for `COc1cc2cc(C(=O)Nc3ccccc3)c(N)nc2cc1OC`, 90%; for `CCCNCc1ccc(-c2ccc(CN(C(=O)c3nn(-c4ccccc4)nc3C)C3CCOCC3)cc2)nc1.O=C(O)C(F)(F)F`, 98%.
The same measure, in the same setting: for `CCc1cn2c3c(cc(C(=O)N[C@@H](Cc4cc(F)cc(F)c4)[C@H](O)CNC4CCCCC4)cc13)N(C)S(=O)(=O)CC2.O=CO` the value was 100%; for `Cc1ccc2nc3sc(C(=O)NCCCN4CCC(N5CCCCC5)CC4)cc3cc2c1`, 100%; for `Cc1cc(NC(=O)c2cc(Br)ccc2Cl)n(-c2nc(C)c(C)c(=O)[nH]2)n1`, 91%.
For `COc1cccc(CCNCc2ccc(-c3cccc(CNC4CCCC4)c3)cc2)c1.O=C(O)C(F)(F)F`, the Inhibition worked out at 100%.
Same read-out and setting: to `CC(C)(C)c1nn(-c2ccc(Cl)cc2)c2[nH]c(=O)c(CNCc3cccs3)cc12` belongs 100%.
On the same count and under the same terms, to `CCCNCc1ccc(-c2ccc(CN(CCOC)C(=O)CCC(=O)c3ccc(OC)c(F)c3)cc2)nc1.O=C(O)C(F)(F)F` belongs 100%; to `CCN(CC)CCNc1c2ccc(Cl)cc2nc2ccc(OC)nc12.Cl`, 100%; to `CN(C)Cc1cccc(CNC(=O)c2sccc2OCc2ccc(Cl)cc2)c1`, 90%.

Another test relates to Plasmodium falciparum. As to the kind of experiment: GSK_TCMDC: Inhibition of Plasmodium falciparum Dd2 in whole red blood cells, using parasite LDH activity as an index of growth. Test compounds present at 2uM. The test is classed as functional.
For the compound `Brc1ccc(Nc2nc3ccccc3nc2Nc2ccc(Br)cc2)cc1`, the Inhibition was 100%.
Regarding `O=C(NCCN1CCCCC1)c1ccc(Nc2nccc(Nc3ccc(Oc4ccccc4)cc3)n2)cc1`, the Inhibition came to 91%.
Take `COc1cccc(-c2cc(C(=O)NC3CCC(N4CCC(c5ccccc5C)CC4)CC3)[nH]n2)c1` (stereo not drawn): the Inhibition is reported as 58%.
Still for that read-out and setting: to `COc1cc(CCOc2c(C)nc(N)nc2N)cc(OC)c1OC.Cl` belongs 0%.
In the case of `CN1CCN(Cc2cccc(Nc3nccc(Nc4ccc(Oc5ccccc5)cc4)n3)c2)CC1`, the Inhibition is 80%.
Same read-out and setting: for `O=C(/C=C/c1ccc(Cl)c(Cl)c1)NC1CCC(CN2CCC(c3nc4ccccc4s3)CC2)CC1` (stereo not drawn) the value was 32%.
Still for that read-out and setting: to `Cc1cccc2nc(-c3ccc(-c4ccc(NC(=O)Nc5ccc(Cl)c(Cl)c5)cc4)cc3)[nH]c12` belongs 100%; to `CCCCN1C(=N)NC(c2ccccc2)(c2ccccc2)C1=O`, 34%; to `Cc1cc(N[C@@H](Cc2ccccc2)C(=O)NCCOc2ccccc2)nc(NCCc2ccccc2)n1.O=C(O)C(F)(F)F`, 68%.
For the compound `O=C(Cn1c(CCc2cccc(F)c2F)cc(=O)c2cccnc21)N(CCCn1ccnc1)Cc1ccc(-c2ccc(C(F)(F)F)cc2)cc1`, the Inhibition is on record as 47%.
Still for that read-out and setting: for `COc1cc2ncnc(Nc3ccc(OCc4ccccc4)c(OCc4ccccc4)c3)c2cc1OC.Cl` the value was 57%.
Still for that read-out and setting: to `Oc1cccc2ccc(Nc3ccccn3)nc12` belongs 93%; to `Cc1ccc(C)c(Cn2ccc3nc(N)nc(N)c32)c1`, 3%; to `COC(=O)c1cc(OC2CCOC2=O)cc2c1OC(C)(C)O2` (stereo not drawn), 0%.
In turn, `CNC(=O)Cc1ccc(C(=O)Nc2cccc(-c3ccc(-c4nc5cccc(C)c5[nH]4)s3)c2)cc1` showed an Inhibition of 25%.
On the same count and under the same terms, for `CC(C)CC(=O)N1CCNC[C@@H]1C(=O)NCCSCc1c(F)cccc1Cl.O=C(O)C(F)(F)F` the value was 3%; for `CN(C)CCOc1cc(NC(=O)Nc2ccc(-c3ccccc3)cc2)ccc1I`, 45%.
Same read-out and setting: to `CCC(O)(C#Cc1c(C)nc(N)nc1N)CC` belongs 0%; to `COc1cccc(Nc2nc(N)c3ccccc3n2)c1.Cl`, 47%; to `CC(C)[C@H](NC(=O)c1ccc(O)c(-c2ccc(Cl)c(Cl)c2)c1)C(=O)NCCN1CCOCC1`, 44%.
Same read-out and setting: to `CC(C)C1=C[C@H]2C[C@]3(C4OCCO4)[C@@H]4CC[C@@H](C)[C@H]4C[C@@]2(COCc2cccc(C#N)c2)[C@]13C(=O)OC(c1ccccc1)c1ccccc1` belongs 92%; to `CCOc1ccc(-c2nc(NC(=O)Cc3cccc(OC)c3)sc2C)cc1`, 28%; to `COc1ccc2nccc(N3CCCN(CCNCc4ccc5c(n4)NC(=O)CS5)CC3)c2n1.Cl`, 10%.
As for `CN1CCCN(c2ccnc3cc4c(cc23)N(C(=O)c2ccc(Cl)cc2)CC4)CC1.Cl`, the Inhibition is listed as 0%.
For the compound `COc1cc(Nc2nccc(Nc3ccc4c(C)n[nH]c4c3)n2)cc2ccccc12.Cl`, the Inhibition worked out at 82%.
The same measure, in the same setting: to `CS(=O)(=O)n1c(CN2CCN(c3ncc(C(F)(F)F)cc3Cl)CC2)nc2ccccc21` belongs 59%.
Still for that read-out and setting: for `COc1ccc2nccc(N3CCC(CCNCc4cc5c(cn4)OCCO5)CC3)c2n1.Cl` the value was 100%.
The same measure, in the same setting: for `c1ccc(Oc2ccc(Nc3nc(NCCc4c[nH]cn4)nc(NC4CCCC4)n3)cc2)cc1` the value was 23%; for `Cc1cc(N(CCO)CCCN2CCCCC2)nc(Nc2ccc(Cl)cc2)n1.Cl`, 18%.
In turn, `COc1cc2cc(C(=O)Nc3ccccc3)c(N)nc2cc1OC` registered an Inhibition of 0%.
The same measure, in the same setting: for `CCCNCc1ccc(-c2ccc(CN(C(=O)c3nn(-c4ccccc4)nc3C)C3CCOCC3)cc2)nc1.O=C(O)C(F)(F)F` the value was 0%.
For the compound `CCc1cn2c3c(cc(C(=O)N[C@@H](Cc4cc(F)cc(F)c4)[C@H](O)CNC4CCCCC4)cc13)N(C)S(=O)(=O)CC2.O=CO`, the Inhibition is listed as 99%.
On the same count and under the same terms, for `Cc1ccc2nc3sc(C(=O)NCCCN4CCC(N5CCCCC5)CC4)cc3cc2c1` the value was 71%; for `Cc1cc(NC(=O)c2cc(Br)ccc2Cl)n(-c2nc(C)c(C)c(=O)[nH]2)n1`, 83%.
On the same count and under the same terms, to `COc1cccc(CCNCc2ccc(-c3cccc(CNC4CCCC4)c3)cc2)c1.O=C(O)C(F)(F)F` belongs 45%; to `CC(C)(C)c1nn(-c2ccc(Cl)cc2)c2[nH]c(=O)c(CNCc3cccs3)cc12`, 77%; to `CCCNCc1ccc(-c2ccc(CN(CCOC)C(=O)CCC(=O)c3ccc(OC)c(F)c3)cc2)nc1.O=C(O)C(F)(F)F`, 47%.
The same measure, in the same setting: to `CCN(CC)CCNc1c2ccc(Cl)cc2nc2ccc(OC)nc12.Cl` belongs 99%.
Consider `CN(C)Cc1cccc(CNC(=O)c2sccc2OCc2ccc(Cl)cc2)c1`, for which the Inhibition is 88%.
